A selection: hits, their analogues and other compounds. The true share with any hit is near 4.8%.
NF-kB neuron act – activators of NF-kB expression in neurons, primary screen, cell-based, HTS; AID 1239, 2008; actives 1.6% (n = 190,000); human neuronal cells, NF-kB reporter expression; stronger effect = higher value; fold change at 12.5 µM; in the data active means fold change above about 3.3
Wee1 stabilizer – Wee1 degradation inhibitors, primary screen, cell-based, HeLa, Wee1K328M-luciferase, luminescence; HeLa Luc-Wee1K328M stability; 100% = proteasome inhibitor MG132 effect; reporter increase, % at 5 µM; actives 1.2% (n = 220,000); AID 1321, 2008;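 active means activation above the mean of all tested compounds plus 3 SD, set per screening run, cut at about 8.8% in these data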;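 further: cells exposed to compound for 20 h before luminescence read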
Target sequence (P30291 whole entry K328M): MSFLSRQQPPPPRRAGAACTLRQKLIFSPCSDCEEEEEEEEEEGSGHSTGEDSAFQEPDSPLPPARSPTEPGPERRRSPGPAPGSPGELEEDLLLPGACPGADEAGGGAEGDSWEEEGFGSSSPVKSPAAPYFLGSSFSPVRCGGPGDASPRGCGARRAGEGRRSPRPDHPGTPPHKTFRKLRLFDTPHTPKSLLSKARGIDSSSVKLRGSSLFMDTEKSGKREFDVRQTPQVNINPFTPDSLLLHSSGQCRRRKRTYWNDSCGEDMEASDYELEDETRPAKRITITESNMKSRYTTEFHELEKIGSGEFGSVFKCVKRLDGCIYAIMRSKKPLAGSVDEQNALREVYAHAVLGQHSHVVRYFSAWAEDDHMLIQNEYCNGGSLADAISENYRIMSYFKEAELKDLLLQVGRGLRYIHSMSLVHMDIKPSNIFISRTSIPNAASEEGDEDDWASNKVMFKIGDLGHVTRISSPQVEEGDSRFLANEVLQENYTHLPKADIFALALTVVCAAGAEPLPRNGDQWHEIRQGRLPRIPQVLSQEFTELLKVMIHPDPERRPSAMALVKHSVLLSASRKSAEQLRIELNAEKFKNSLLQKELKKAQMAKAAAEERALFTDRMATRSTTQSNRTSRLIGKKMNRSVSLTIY
APP 5'UTR act – activators of APP 5'UTR luciferase reporter, primary screen, SH-SY5Y cells. SH-SY5Y APP 5'UTR luciferase reporter, luminescence; zero percent = DMSO vehicle wells. activation, % at 2 µM. actives 1% (n = 190,000);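 active means activation above a set limit, based on mean plus 3 SD of controls, cut at about 140% in these data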
STAT1 act – STAT1 signaling activators, primary screen, cell-based, HTS, luciferase reporter. actives 2.6% (n = 200,000). NIH 3T3 STAT1-luciferase reporter, IFN-gamma, luminescence; 100% = IFN-gamma alone, no compound. AID 932, 2007. activation (% of control), % at 5.5 µM;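 active means activation above the screen-wide mean activation plus 3 SD, cut at about 130% in these data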
APP 5UTR inh – inhibitors of APP translation via 5'UTR reporter, primary screen, APP 5'UTR luciferase, SH-SY5Y cells; SH-SY5Y APP 5'UTR-luciferase reporter, luminescence; inhibition, % at 2 µM; actives 0.82% (n = 190,000);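 active means inhibition above a set limit, derived from the sample mean plus 3 SD, cut at about 45% in these data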
Hsp70 act – Hsp70 transcriptional activators, primary screen, cell-based, HeLa, Hsp70 promoter luciferase, luminescence, 10 µM. activation, % at 10 µM. actives 0.04% (n = 200,000). AID 1203, 2008. HeLa Hsp70 promoter luciferase reporter; scaled: vehicle 0, proteasome-inhibitor control 100%;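 active means activation above the mean across all tested compounds plus 3 SD, cutoff set per campaign, cut at about 5.5% in these data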
Numbers stand for hits; – = inactive; · = no result shown.

SMILES | NF-kB neuron act | Wee1 stabilizer | APP 5'UTR act | STAT1 act | APP 5UTR inh | Hsp70 act
Cc1cnc(C(=O)OCC(=O)Nc2cc(Cl)cc(Cl)c2)cn1 | – | – | – | – | – | –
CCn1c(C)nc2cc(S(=O)(=O)C(F)F)ccc21 | – | – | – | – | – | –
COc1cccc(C(=O)Nc2sc3c(c2C#N)CCN(C(C)=O)C3)c1 | – | – | – | – | 92 | –
COc1cc(/C=N/NC(=O)c2cccnc2)ccc1OCC(=O)Nc1ccccc1Cl | – | – | – | 135.8 | – | –
COc1cc(NC(=S)NCCCN2CCOCC2)cc(OC)c1 | – | 9.6 | – | – | – | –
O=C(N/N=C1\CC2CC=CC12)c1ccccc1Cl (configuration not stated) | – | – | – | – | – | –
Cn1c(=O)c([N+](=O)[O-])c(Cl)c2ccccc21 | – | – | – | – | 57 | –
Cc1ccc2nc(-c3ccc(NS(=O)(=O)c4ccccc4)cc3)sc2c1 | – | – | – | – | – | –
COC(=O)CSc1cnc2ccccc2n1 | – | – | – | – | – | –
CCOC(=O)c1sc(N(C)C(C)=O)nc1C | – | – | – | – | – | –
Cc1ccc(OCC(=O)Nc2cccc(-c3nnc(-c4ccccc4)o3)c2)cc1 | – | – | – | 143 | – | –
CCOc1cc(/C=C/C(=O)O)ccc1OCc1ccccc1 | – | – | – | – | – | –
CCCc1ccc(OCc2ccc(C(=O)Nc3cccc(C)n3)o2)c(OC)c1 | – | – | – | 138 | – | –
CC(=O)Nc1cccc(C(=O)N/N=C/c2ccc(C)o2)c1 | – | – | – | – | – | –
CCOC(=O)c1c(-c2ccccc2)cn2c(C)cc(C)nc12 | – | – | – | 138.1 | – | –
Cc1cc(N2CCOCC2)ccc1/C=C1/SC(=O)NC1=O | 5.3 | – | – | 152 | – | –
Cc1ccc(O)c(NC(=O)C2CC(c3c(F)cccc3Cl)=NO2)c1 (configuration not stated) | – | – | – | – | – | –
Oc1ccc(Br)cc1/C=N/N1CCCCC1 | 4 | – | – | – | – | –
CC1(C)NC(=O)N(CCCOc2ccccc2Br)C1=O | – | – | – | – | – | –
CC1CCN(CCNC(=O)c2ccc(NC(=O)C3CCCO3)cc2)CC1 (configuration not stated) | – | 9.3 | – | – | – | –
CCN(CC)c1ccc(/C=N/Nc2nc3ccccc3[nH]2)cc1 | – | – | – | 172 | – | –
Cc1noc(C)c1CSc1nc2[nH]ncc2c(=O)n1-c1ccccc1 | – | – | – | – | 94 | –
Nc1nc(CN2CCN(C(=O)c3ccco3)CC2)nc(Nc2cccc(Cl)c2)n1 | – | – | – | – | – | –
c1ccc(C[n+]2c(-c3ccccc3)csc2Nc2ccccc2)cc1 | – | – | – | – | – | –
O=S(=O)(Nc1ccc(-c2nc3cccnc3s2)cc1)c1cccs1 | – | – | – | – | – | –
SMILES | NF-kB neuron act | Wee1 stabilizer | APP 5'UTR act | STAT1 act | APP 5UTR inh | Hsp70 act
CCOc1cc2c(cc1OC)C(c1cccc([N+](=O)[O-])c1)NCC2 (configuration not stated) | – | – | – | – | – | –
O=C(NCc1ccccc1)c1ccc(S(=O)(=O)N2CCCC2)cc1 | – | – | – | – | 51 | –
CC1CCCC(C)N1C(=O)CSc1nnc(-c2cccs2)o1 (configuration not stated) | – | – | – | 147 | – | –
CC(=O)/C(=C\N(C)C)Sc1ccc(Cl)cc1 | · | 9.1 | · | · | · | ·
Cc1nc2c(C)cccn2c1/C(O)=C1\C(=O)C(=O)N(CCN(C)C)C1c1ccncc1 (configuration not stated) | – | – | – | – | – | –
CCOC(=O)C(NC(=O)c1ccccc1)=C1C=C(C)OC(C)=C1 | – | – | – | – | – | –
CN1CCN(Cn2cc(/C=C/C(=O)c3ccccc3)c3ccccc32)CC1 | 13 | 10 | 165 | 131 | – | –
O=C(N/N=C/c1ccc2c(c1)OCO2)c1cc(-c2ccncc2)nc2ccccc12 | – | – | – | – | 67 | –
COc1cc(/C=C\C(=O)NCc2ccc3c(c2)cc(C)n3C)cc(OC)c1OC | – | 15.4 | – | – | – | –
CCC(=O)Nc1nc2ccc3nc(C)sc3c2s1 | 3.5 | – | – | 149 | – | –
Cc1ccc2nsnc2c1NC(=O)Cc1ccc(Cl)cc1 | – | – | – | – | – | –
Cn1c(CCCOc2ccc(Cl)cc2Cl)nnc1SCC(=O)Nc1nccs1 | – | – | – | – | – | –
Cc1ccccc1NN=Nc1nc2c([nH]1)c(=O)n(C)c(=O)n2C | – | 12.0 | – | – | – | –
O=C(Oc1c(CN2CCOCC2)cc(Cl)c2cccnc12)c1ccccc1Cl | – | – | – | – | 53 | –
C/C=C/c1ccc(OCCCCOc2ccccc2C(C)=O)c(OC)c1 | – | – | – | – | – | –
COCCNC(=O)CN(c1ccccc1OC)S(C)(=O)=O | – | – | – | – | – | –
CCOC(=O)COc1cccc2c(=O)n(CC(=O)NCc3ccc4c(c3)OCO4)ccc12 | – | 9.6 | – | – | – | –
Cc1cc(Cc2ccc(N)c(C)c2)ccc1N | · | – | · | · | · | ·
O=C(Nc1ccccc1)N1CC=C(c2ccc(F)cc2)CC1 | – | – | – | 142 | – | –
CCOCCc1nnc(NC(=O)c2ccc(OC)c(OC)c2)s1 | – | – | – | – | – | –
CC/C(=N/NC(=O)c1ccc(Br)o1)c1ccc(Cl)cc1 | – | – | – | 131 | – | –
Cc1ccc(OCc2cnc(Cl)s2)c(C)c1 | – | – | – | 137 | – | –
O=C(Nc1cccnc1Cl)c1ccc(S(=O)(=O)N2CCCCCC2)cc1 | – | – | – | – | 90 | –
CCN(C)c1ccc(/C=N\n2nnnc2N)cc1 | – | – | – | 140.7 | – | –
COc1ccccc1-n1c(SCC(=O)Nc2cc(C)on2)nc2c(c1=O)SCC2 | – | – | – | – | – | –
SMILES | NF-kB neuron act | Wee1 stabilizer | APP 5'UTR act | STAT1 act | APP 5UTR inh | Hsp70 act
O=c1oc2ccccc2cc1-c1cn2cccnc2n1 | – | – | – | 140 | – | –
c1ccc(CCCNCC2COc3ccccc3O2)cc1 (configuration not stated) | – | – | – | – | 73 | –
O=C(CCN1C(=O)c2ccccc2C1=O)Nc1ccc(-c2nc3ccccc3s2)cc1 | – | – | 136.5 | 142.5 | – | –
COc1cc(NC(=O)c2ccc3c(c2)OCO3)c2ncccc2c1 | – | – | – | – | – | –
c1csc(-c2ccnc3ncnn23)c1 | – | – | – | – | – | –
Cc1ccc(-c2csc(N3C(=N)SCC3=O)n2)cc1 | · | – | · | · | · | ·
Cc1cc(Br)ccc1NC(=O)CNC(=O)Cn1ncc(Cl)c(Cl)c1=O | – | – | – | – | 96 | –
